# PubChem BioAssay (NCI)
# This is part of a sample that, as a whole, favours compounds with a hit. Of some 79,000 tested, about 15% had one in any assay. Unmarked numbers belong to inactive results. Activity calls are given as the source filed them. Cut-off read from the data, not from the text of the source: active = growth inhibition above about 70%; inactive = the rest.
# What was measured:
# [1] = NCI Yeast Anticancer Drug Screen. Data for the rad50 strain (AID 155);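 note: 0% = growth of vehicle-only cultures of the same strain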; settings: S. cerevisiae rad50 strain growth inhibition; at 50.0 µM; active compounds read high
# Summary of the method: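 Compounds were tested on a yeast strain with an engineered DNA damage repair alteration; the reported value is growth inhibition normalised to vehicle treatment.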
# [2] = NCI Yeast Anticancer Drug Screen. Data for the mec2-1 strain (AID 157); settings: S. cerevisiae mec2-1 strain, at 50.0 µM, active compounds read high
# Summary of the method: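 Test agents were screened against the mec2-1 yeast strain, with defined DNA repair or cell cycle alteration. Growth was scored as inhibition against vehicle-only controls.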
# [3] = NCI Yeast Anticancer Drug Screen. Data for the sgs1 mgt1 strain (AID 161);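 note: 0% = growth of cultures given vehicle only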; settings: S. cerevisiae sgs1 mgt1 strain, at 50.0 µM, active compounds read high
# Summary of the method: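 Read-out: growth inhibition vs vehicle controls. Cells: mutant yeast strain deficient in DNA damage repair.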
# [4] = NCI Yeast Anticancer Drug Screen. Data for the cln2 rad14 strain (AID 165);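 note: 0% = growth equal to vehicle treated cultures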; settings: S. cerevisiae cln2 rad14 strain, at 50.0 µM, active compounds read high
# Summary of the method: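 Growth of compound-exposed yeast (cln2 rad14 genotype) measured and expressed as inhibition relative to vehicle.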
# [5] = NCI Yeast Anticancer Drug Screen. Data for the bub3 strain (AID 167); settings: S. cerevisiae bub3 mutant strain, at 50.0 µM, active compounds read high
# Summary of the method: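 Growth of a checkpoint-deficient yeast mutant is measured after compound exposure. Values represent inhibition relative to vehicle.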
# [6] = NCI Yeast Anticancer Drug Screen. Data for the mlh1 rad18 strain (AID 175); settings: S. cerevisiae mlh1 rad18 strain growth inhibition; at 50.0 µM; active compounds read high
# Summary of the method: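 In this whole-cell yeast screen, a strain with altered DNA damage repair is challenged with compound, and its growth is measured against matched vehicle-treated controls.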
SMILES,growth inhibition [1],growth inhibition [2],growth inhibition [3],growth inhibition [4],growth inhibition [5],growth inhibition [6]
CSc1nc(Br)nc2c1ncn2C1CC(Oc2ccc(C)cc2)C(COc2ccc(C)cc2)O1 (stereo unspecified),13.4%,4.3%,22.1%,18.6%,17.1%,-23.8%
COc1cc(NCCCN(CC(C)C)CC(C)C)c2ncccc2c1Cl,27.5%,26.1%,55%,19.8%,27.3%,38.4%
CCCC(=O)OCC(C)(C)CC(C)C,-9.55%,-57.9%,-10.5%,-5.55%,-14.5%,-24.4%
O=C([O-])C(=O)[N-]CCC[N-]C(=O)C(=O)[N-]CCC[N-]C(=O)C(=O)[O-].[Cu+2].[Cu+2].[Na+],-8.45%,-13.6%,4.35%,-21.8%,-7.7%,8.9%
CCCCCCCCc1cc(CN(C)C)c(O)c(C(C)(C)CC(C)(C)C)c1,-13.7%,2.35%,27.3%,16.7%,16%,8.3%
O=C(Nc1ccc(Cl)c(Cl)c1)OCC1CC2C=CC1C2 (stereo unspecified),95.2% (active),97.8% (active),97.3% (active),94.8% (active),94.9% (active),95% (active)
O=c1[nH]cnc2c1cnn2-c1ccccc1,17.1%,5.3%,9.7%,3.85%,-2.05%,22.4%
Cc1ccccc1C(C#N)/C(=N/NC(=O)C(=O)NN)C(=O)Nc1cccc(C(F)(F)F)c1 (stereo unspecified),34.1%,10.9%,14.2%,23.1%,0.25%,21.8%
C(=C(c1ccccc1)c1ccccc1)=C(c1ccccc1)c1ccccc1,30.8%,12.9%,24.6%,-15.4%,4.95%,32%
CC(=O)n1cc(CC(C)O)c(=O)[nH]c1=O (stereo unspecified),-2.45%,-21%,-16.2%,4.85%,-13.2%,-28.1%
CC(C)(CO)NO,-13.7%,-6.9%,3.05%,-0.4%,-14.3%,-5.7%
CCOC(=O)C(Cc1ccccc1C)(NC(C)=O)C(=O)OCC,6.65%,-0.25%,7.35%,4.1%,1.4%,-11.2%
O=C(OC1CCC(c2ccccc2)C1)c1cc([N+](=O)[O-])cc([N+](=O)[O-])c1 (stereo unspecified),35%,25.9%,29.4%,-4.3%,44.3%,58.1%
CCCCCCCCCCCCOc1ccc2ccccc2c1,-7.2%,15.9%,0.85%,-17.6%,-6.45%,-8.15%
O=C(CCCn1cnc([N+](=O)[O-])n1)NCCCn1ccnc1[N+](=O)[O-],-26.2%,-19.7%,-26.1%,-3.45%,-34.8%,-7.8%
CN(C)CCOC(=O)COc1ccc(Cl)cc1,-10.2%,26.6%,9.9%,38%,28.9%,21.4%
OC1CCC(C2CCCCC2)CC1 (stereo unspecified),-8.5%,-8.05%,-2.65%,6.8%,-14.3%,-8.65%
Clc1ccc(-c2nnc(-c3ccc4ccccc4c3)o2)cc1,-43%,-60.8%,-22.2%,3.1%,-47.5%,-25.4%
OC(c1ccccc1)c1c(-c2ccccc2)[nH]c(-c2ccccc2)c1C(O)c1ccccc1 (stereo unspecified),1%,14.8%,-6.5%,22.2%,-23.3%,-6.9%
O=C(Oc1ccccc1)C(Cc1ccccc1)NC(=O)C(F)(F)F (stereo unspecified),4.6%,7.7%,-4.8%,1.5%,5.85%,-37.4%
O=C(NNc1nc(N2CCOCC2)nc(N2CCOCC2)n1)c1ccccc1,16.6%,5.15%,10.9%,15.3%,-5.05%,-4.3%

SMILES,growth inhibition [1],growth inhibition [2],growth inhibition [3],growth inhibition [4],growth inhibition [5],growth inhibition [6]
OCc1cc(Cl)cc(Cc2cc(Cl)cc(Cc3cc(Cl)cc(Cc4cc(Cl)cc(Cc5cc(Cl)cc(CO)c5O)c4O)c3O)c2O)c1O,-14.8%,-17.4%,-9.35%,-28.4%,-18.9%,-27.9%
CCC(=O)c1nc(N)[nH]c1CC,-36.7%,-21.6%,-12.1%,-44.3%,-3%,-6.45%
O=C1/C(=C/c2ccc(Cl)cc2)COc2ccc(Br)cc21,26.1%,4.85%,-5.1%,6.7%,1.8%,-2.45%
O=C1NC(=S)N/C1=C/c1ccc2c(c1)CCC2,13.9%,-20.2%,20.6%,12.4%,31.8%,12.7%
NNC(=O)CC1(O)CCCCC1,-0.35%,-9.2%,2.3%,0.4%,-17.1%,-19.8%
O=[N+]([O-])c1ccc(S(=O)(=O)Nc2ccccc2-c2ccccc2)cc1,99% (active),99% (active),99.3% (active),98.2% (active),98.8% (active),98.7% (active)
Clc1ccc(C2=NCCO2)cc1,-23.8%,-32.1%,-5.75%,-11.8%,4.85%,-26.3%
CN(C)c1nc2ccccc2[nH]1,2.6%,-4.25%,11.9%,-1.35%,-4.85%,-2%
CCN(CC)CCCNC(Cc1ccccc1)c1ccc(OC)cc1 (stereo unspecified),-1.85%,-7.45%,-4.05%,9.05%,-17.6%,-19.8%
Cc1ccc2oc(=O)c(C(=O)Nc3nc(C45CC6CC(CC(C6)C4)C5)cs3)cc2c1,-23.1%,-22.9%,-23.6%,13%,-30.5%,-26.2%
CCS1=C2C(=O)CC(C)(C)CC2=Nc2ccccc21 (stereo unspecified),7.2%,-0.15%,18.9%,-8.05%,17.9%,-31.1%
ClNc1nc(NCl)nc(NCl)n1,-17.7%,-25.8%,-5.1%,2%,-9.8%,-19.1%
Clc1cc2ncn(C3CCCO3)c2cc1Cl (stereo unspecified),6.3%,5.1%,3%,5.95%,49%,11.8%
COc1ccc(C2c3cc4c(cc3OC(O)(CO)C2C(=O)O)OCO4)c(OC)c1OC (stereo unspecified) (tested in a mixture with another compound),0.2%,-4%,6%,-15.5%,-18.3%,9.65%
OC(c1nc2ccccc2s1)(C(F)(F)F)C(F)(F)F,-14.2%,-20.1%,-9.5%,18.4%,-13%,38.4%
O=C(O)c1cccc(N=Nc2ccccc2)c1O,22.1%,-12.4%,4.65%,-7.1%,6.05%,10.7%
CCCC(CNC(C)=O)(c1ccccc1)C1CCCCC1 (stereo unspecified),-10.7%,6.9%,3.15%,27.9%,11.2%,16.1%
Cc1ccc(S(=O)(=O)N/N=C/c2oc(-c3ccccc3Cl)c(-c3ccccc3Cl)c2[N+](=O)[O-])cc1,54.2%,45.3%,58.5%,38.4%,41.5%,48.1%
Fc1ccc(Cl)c(-c2nc3ccccc3[nH]2)c1,14.2%,15.4%,2.85%,2.35%,-1.5%,47.3%
CCOC(=O)c1ccc(NC(=S)N(CCC#N)C2CCCCC2)cc1,33.4%,7.2%,62.5%,27.1%,48.4%,30.9%
